Source: PubChem BioAssay (EPA / NIEHS)
Calls of active or inactive are those of the source. Rule for the calls: active = hit-call score of the fitted dose curve at least 0.9, where 1 is the maximum; inactive = score below 0.9.

What follows are compounds tested on Cytochrome P450 3A7 (Homo sapiens) (UniProt P24462) (assay: LTEA_HepaRG_CYP3A7: Life Technologies and Expression Analysis (LTEA) Assay for CYP3A7 using HepaRG (AID 2283492)). Settings: mRNA level, 48 h; actives raise or lower the signal.
Chain of Cytochrome P450 3A7 (Homo sapiens) (P24462 whole entry, looked up): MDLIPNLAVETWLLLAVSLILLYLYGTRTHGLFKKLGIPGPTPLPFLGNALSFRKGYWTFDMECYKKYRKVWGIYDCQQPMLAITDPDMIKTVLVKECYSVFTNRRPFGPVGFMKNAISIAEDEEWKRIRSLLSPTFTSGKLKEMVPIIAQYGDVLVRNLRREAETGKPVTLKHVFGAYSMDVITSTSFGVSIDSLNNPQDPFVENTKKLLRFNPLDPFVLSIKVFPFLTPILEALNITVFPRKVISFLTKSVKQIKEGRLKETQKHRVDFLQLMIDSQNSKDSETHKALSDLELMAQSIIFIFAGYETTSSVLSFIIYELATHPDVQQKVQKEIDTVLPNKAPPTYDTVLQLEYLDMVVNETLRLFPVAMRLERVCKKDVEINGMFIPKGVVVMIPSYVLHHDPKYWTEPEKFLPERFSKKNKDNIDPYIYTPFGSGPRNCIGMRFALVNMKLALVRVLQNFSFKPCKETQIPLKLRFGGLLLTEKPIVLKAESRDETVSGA
Experimental: LTEA_HepaRG is a cell based, multiplexed-readout assay that uses HepaRG, a human liver cell line, with measurements taken at 48 hours after chemical dosing on a 96-well plate.LTEA_HepaRG_CYP3A7 is one of 102 assay component(s) measured in the LTEA HepaRG cell culture assay. It is a marker of NR mediated metabolism/Undifferentiated hepatocyte.Data from the assay component LTEA_HepaRG_CYP3A7 was analyzed into 1 endpoint. This assay endpoint, LTEA_HepaRG_CYP3A7, was analyzed with bidirectional fitting relative to DMSO as the negative control and baseline of activity. Using a type of inducible reporter, measures of mRNA induction for gain or loss-of-signal activity can be used to understand regulation of transcription factor activity. To generalize the intended target to other relatable targets, this assay endpoint is annotated to the cyp intended target family, where the subfamily is xenobiotic metabolism.
A total of 1060 chemcials from the ToxCast library were tested in eight-point concentration-response experiments. Cell culture and cytotoxicity assays were conducted at Thermo Fisher Scientific's Custom Services facility (Madison, WI). A single lot of human HepaRG cells (Thermo Fisher Scientific, Frederick, MD) was used for the cell culture experiments. 96-well format collagen type I coated plates of human HepaRG cells were prepared using established methods. Briefly, cryopreserved HepaRG cells were thawed, plated at a density of approximately 100,000 cells/well in HepaRG Thaw, Plate, and General Purpose media (HPRG770, Thermo Fisher Scientific), and incubated for 48 hours. 0.5% DMSO was selected as vehicle control to balance the requisite need of DMSO in HepaRG cultures to maintain differentiation (for example, baseline metabolism, proportions of hepatocytes vs. cholangiocytes), while enabling further hepatic receptor pathway activation (for example, PXR and CAR) in response to chemical exposure. 48 hours after plating, the culture medium was replaced with HepaRG Serum-Free Incudtion Media. Cells were exposed to each test chemical in duplicate and maintained in CO2 incubators for another 48 hours. Chemical plates were thawed to room temperature and 200x concentrations of treatment groups were prepared. 8-point conentration-reponse curves were made with the highest exposure at 100 uM, followed by half-log dilutions, all in 0.5% DMSO. Each test plate contained variouse controls, induction positive controls (1mM phenobarbital), cytotoxicity positive controls ([…] aflatoxin B1), vehicle controls (0.5% DMSO), and total lysis controls (0.5% DMSO). Cell morphology images were taken using an Essen IncuCyte FLR automated microscope, with six 96-well plates imaged in about 24 minutes. Images were captured and exported and JPEG files. Spent culture media was transfered to black-well plates for the LDH assay, and remaining media was sorted at -80 C for later use. Cells were treated with RLT buffer and frozen until shipped for gene expression analysis. Total RNA was isolated from the cell suspension in 75 uL of Buffer RLT (Qiagen, Germantown, MD 20874) by Quintiles/Expression Analysis (Durham, NC) using a custom isolation procedure. Total RNA from each plate well was transferred to a preamplification plate. Fluidigm's 96.96 Dynamic ArrayTM (Fluidigm, Amsterdam, the Netherlands) technology was used for gene expression analyses by quantitative reverse transcription polymerase chain reaction (qRT-PCR, performed by Quintiles/Expression Analysis, Durham, NC)89. Standard TaqManTM Assays (Applied Biosystems/ThermoFisher Scientific, Foster City, CA) were used to assess the expression of 93 genes selected based on their selectivity and sensitivity to important hepatic receptors known to be modulated by environmental chemicals; importance in human hepatocyte functionality; and hepatotoxicity. […]

Row | SMILES | outcome | AC50
1 | CCCCOC(=O)c1ccccc1C(=O)OCc1ccccc1 | inactive | 
2 | CC(C)(C)C(O)(CCc1ccc(Cl)cc1)Cn1cncn1 (stereo not given) |  | 2.43 µM (active)
3 | O=[N+]([O-])C(Br)(CO)CO | inactive | 
4 | O=Cc1ccco1 | inactive | 
5 | Nc1ccc(Cc2ccc(N)cc2)cc1 |  | 21.4 µM (active)
6 | O=[N+]([O-])c1ccc(Oc2ccc(Cl)cc2Cl)cc1 |  | 2.45 µM (active)
7 | CC(C)(C)OOC(C)(C)CCC(C)(C)OOC(C)(C)C | inactive | 
8 | CCC(C)c1ccc(O)cc1 (stereo not given) | inactive | 
9 | CN(C)c1ccc(C(=O)c2ccc(N(C)C)cc2)cc1 | inactive | 
10 | CS(=O)(=O)NC(=O)c1cc(Oc2ccc(C(F)(F)F)cc2Cl)ccc1[N+](=O)[O-] |  | 4.43 µM (active)
11 | CCOc1cccc(C2(N3CCN(c4ccccc4)CC3)CCC(C)CC2)c1 (stereo not given) | inactive | 
12 | N#CC(Br)Br | inactive | 
13 | CCOC(=O)[C@]1(c2ccccc2)Oc2ccccc2[C@@H]1N |  | 85.4 µM (active)
14 | COC(=O)c1ccccc1N | inactive | 
15 | ClC1=C(Cl)[C@]2(Cl)[C@H]3[C@H]([C@@H]4C=C[C@H]3C4)[C@@]1(Cl)C2(Cl)Cl |  | 8.45 µM (active)
16 | ClCCOCCCl | inactive | 
17 | CCC[CH2][Sn]([Cl])([CH2]CCC)[CH2]CCC |  | 0.377 µM (active)
18 | Cc1ccc(N)cc1 | inactive | 
19 | CC(C)(O)c1cnn2c(-c3ccc(F)c(-c4c(F)cccc4C#N)c3)cnc2n1 | inactive | 
20 | COC(=O)Nc1nc2ccccc2[nH]1 | inactive | 

Row | SMILES | outcome | AC50
21 | c1ccc2c(c1)oc1ccccc12 | inactive | 
22 | ClC1=C(Cl)C2(Cl)C3C(Cl)C=CC3C1(Cl)C2(Cl)Cl (stereo not given) | inactive | 
23 | CC(C)(C)OOC(=O)c1ccccc1 | inactive | 
24 | Cc1ccc([N+](=O)[O-])cc1 | inactive | 
25 | OCCCBr | inactive | 
26 | O=C(O)C1C2CCC(O2)C1C(=O)O (stereo not given) |  | 61.1 µM (active)
27 | Oc1ccc2ccc3cccc4ccc1c2c34 | inactive | 
28 | O=C(N[C@H](c1ccccc1)[C@@H]1CN2CCC1CC2)c1c(Cl)ccc(C(F)(F)F)c1Cl |  | 76.2 µM (active)
29 | c1ccc(N=Nc2ccccc2)cc1 | inactive | 
30 | Clc1ccc(Cl)c(Cl)c1 | inactive | 
31 | C=CCc1ccc2c(c1)OCO2 | inactive | 
32 | CCN(CC)N=O | inactive | 
33 | Clc1ccc(C(c2ccc(Cl)cc2)C(Cl)Cl)cc1 |  | 9.55 µM (active)
34 | CNC(=O)Oc1cccc2c1OC(C)(C)C2 |  | 7.32 µM (active)
35 | N#CC(Br)(Br)C(N)=O | inactive | 
36 | C[N+](C)(C)CC1CO1 (stereo not given) | inactive | 
37 | [Cl-].[Cl-].[Hg+2] | inactive | 
38 | OCCOCCO | inactive | 
39 | Nc1ccc(Oc2ccc(N)cc2)cc1 | inactive | 
40 | CCCCCCCCOC(=O)c1ccc(C(=O)OCCCCCCCC)c(C(=O)OCCCCCCCC)c1 | inactive | 
